Experimental data published in PubChem BioAssay.
Calls of active or inactive are those of the source.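 How the source made its calls, unless noted: active means fluorescence slope higher than the sample average by over 3 SD (cut at about -0.22 in these data, passing the limit was not always enough); inactive means the rest.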

Key:
[1] = inhibitors of TNFa-induced NFkB p65 translocation, primary screen, imaging, HUVEC, MLSMR starter and 10KST1 sets (AID 438;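 active means inhibition above 20% together with a positive visual image hit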;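 further: compound added about 3h40 before a 20 min TNFalpha stimulation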;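 on inhibition: signal is the nuclear over cytoplasmic p65 intensity ratio per well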); details: HUVEC TNFa-induced p65 nuclear translocation; cell count: measured here: nuclei count (cytotoxicity indicator), at 2.08 µM; inhibition: at 2 µM, stronger effect = higher value, 0% TNFa-plus-vehicle, 100% no-TNFa wells
[2] = reduction of polyQ htt aggregates in cells – imaging, exon1htt(103Q)mCFP cells, high-content imaging, primary screen (AID 483;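 active means visual image review flags a hit and inhibition of aggregation exceeds 20%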;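 further: compound exposure lasted 3 days before fixation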;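 on nuclei count: percent of the per-plate median nuclei count of sample wells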); details: exon1htt(103Q)mCFP cell line, aggregate imaging, at 2 µM; inhibition of aggregation: stronger effect = higher value; nuclei count: measured here: cell count, toxicity
[3] = endothelial E-selectin expression blockers – imaging, HUVEC, immunofluorescence, MLSMR starter and 10KST1 sets, primary screen (AID 487;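 active means visually confirmed hit in the image check and inhibition above 20%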;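 on inhibition: signal is fraction of cell area covered by stained E-selectin grains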;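 on nuclei count: 100% = median nuclei count of all wells on the same plate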); details: HUVEC TNFalpha-induced E-selectin immunofluorescence imaging, at 2 µM; inhibition: stronger effect = higher value; nuclei count: measured here: cell number, toxicity
[4] = target: Voltage-gated potassium channel subunit beta-2 (Rattus norvegicus) (UniProt P62483); assay: inhibitors of rat Kvbeta2 reductase activity – biochemical, NADPH fluorescence, primary screen (AID 622); details: recombinant KvBeta, 4-cyanobenzaldehyde reduction, at 10 µM, stronger effect = higher value;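 further: slope of raw intensity against log time taken from 70 to 1610 s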
Voltage-gated potassium channel subunit beta-2 (Rattus norvegicus), sequence (P62483 whole entry, looked up): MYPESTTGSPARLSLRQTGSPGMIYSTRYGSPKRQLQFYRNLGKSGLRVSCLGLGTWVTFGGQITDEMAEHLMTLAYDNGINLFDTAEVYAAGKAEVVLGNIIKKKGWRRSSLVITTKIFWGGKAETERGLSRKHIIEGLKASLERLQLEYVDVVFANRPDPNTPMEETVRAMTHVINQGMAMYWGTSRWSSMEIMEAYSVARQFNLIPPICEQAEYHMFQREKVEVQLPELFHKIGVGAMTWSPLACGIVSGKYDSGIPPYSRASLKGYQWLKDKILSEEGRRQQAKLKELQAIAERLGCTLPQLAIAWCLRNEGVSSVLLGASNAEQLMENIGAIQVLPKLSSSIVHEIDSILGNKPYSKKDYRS

[5] = target: Voltage-gated potassium channel subunit beta-2 (Rattus norvegicus) (UniProt P62483); assay: enhancers of rat Kvbeta2 NADPH turnover – biochemical, NADPH fluorescence, primary screen (AID 623;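 active means NADPH fluorescence slope more negative than the mean of all samples by about 3 SD, 99.7% confidence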;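 further: fluorescence intensity change per second fitted from 20 to 320 s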); details: Recombinant KvBeta, NADPH fluorescence decrease slope, 10 min; at 10 µM; stronger effect = lower value
[6] = target: Alpha-2C adrenergic receptor (Homo sapiens) (UniProt P18825); assay: compounds altering alpha2C-coupled GIRK flux – cell-based, HEK293 alpha2C/GIRK1/2, thallium flux, primary screen (AID 624;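 active means fluorescence slope after compound addition differing from the mean of all screened samples at 99.7% confidence, in either direction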;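 further: slope of fluorescence ratio to pre-addition baseline per second over 15 to 24 s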); details: thallium flux BTC fluorescence, at 10 µM, actives lie on both sides
Alpha-2C adrenergic receptor (Homo sapiens), sequence (P18825 whole entry, looked up): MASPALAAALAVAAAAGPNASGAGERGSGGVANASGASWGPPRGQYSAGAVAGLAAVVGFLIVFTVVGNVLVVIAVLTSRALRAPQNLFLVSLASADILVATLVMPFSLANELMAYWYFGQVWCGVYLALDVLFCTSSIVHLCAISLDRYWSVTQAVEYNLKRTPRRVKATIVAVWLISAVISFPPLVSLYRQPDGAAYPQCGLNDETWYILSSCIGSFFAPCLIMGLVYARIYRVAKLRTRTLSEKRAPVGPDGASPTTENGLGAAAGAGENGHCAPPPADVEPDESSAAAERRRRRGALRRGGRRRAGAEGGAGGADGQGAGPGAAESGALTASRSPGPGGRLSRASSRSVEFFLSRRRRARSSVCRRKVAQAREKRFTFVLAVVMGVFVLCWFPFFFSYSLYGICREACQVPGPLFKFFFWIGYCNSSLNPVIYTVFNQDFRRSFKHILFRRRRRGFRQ

[7] = blockers of RIG-like receptor reporter activation – cell-based, Sendai virus stimulus, luciferase, 10K MLSCN set, TLR/RLR signaling modifier project, primary screen (AID 602276;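 active means inhibition at or above 50% at 10 µM; inactive means inhibition below 50%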;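 further: firefly luciferase from ISG56 promoter only with Renilla not read in this screen; 0% = Sendai virus plus DMSO and 100% = medium plus DMSO without virus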); details: HEK293 RL24 IRF3 luciferase reporter, at 10 µM, stronger effect = higher value
[8] = TLR3 IRF3 reporter activation blockers – cell-based, poly I:C stimulus, luciferase, 10K MLSCN set, primary screen (AID 602277;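 active means inhibition of the reporter signal at or above 50%; inactive means inhibition below 50%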); details: HEK293-TLR3 RL24 IRF3 luciferase reporter, at 10 µM, stronger effect = higher value

Row | SMILES | cell count [1] | inhibition [1] | inhibition of aggregation [2] | nuclei count [2] | inhibition [3] | nuclei count [3] | fluorescence slope [4] | NADPH fluorescence slope [5] | slope [6] | inhibition [7] | inhibition [8]
1 | CCn1c(=O)c(C(=O)NCCc2ccccc2)c(O)c2ccccc21 | 724 | -0.3% (inactive) | -18.1% (inactive) | 96.4% | -9.2% (inactive) | 104% | -0.302 (inactive) | -2.8e-06 (inactive) | 0.0106 (inactive) | 18.3% (inactive) | 12.5% (inactive)
2 | Cc1cccc(NC(=O)CS(=O)(=O)c2cn(C)c3ccccc23)c1 | 628 | 2.4% (inactive) | 4.8% (inactive) | 99.7% | -12.5% (inactive) | 103% | -0.521 (inactive) | 2.1e-06 (inactive) | 0.00711 (inactive) | 7.93% (inactive) | 22.7% (inactive)
3 | COc1ccc(-c2nc3c(n2O)CCC/C3=N\O)cc1 | 319 | -8% (inactive) | 0.2% (inactive) | 98.1% | -2.4% (inactive) | 113% | -0.413 (inactive) | -7.6e-05 (inactive) | 0.00746 (inactive) | -16.5% (inactive) | -26.8% (inactive)
4 | CCN(CC)S(=O)(=O)N1CCC(C(=O)NC2CCCc3ccccc32)CC1 (stereo not drawn) | 690 | 5.7% (inactive) | -6.5% (inactive) | 95% | -8.8% (inactive) | 116% | -0.49 (inactive) | 8.8e-05 (inactive) | 0.00498 (inactive) | -11.5% (inactive) | -8.15% (inactive)
5 | COc1ccccc1-c1nnc(SCC(=O)NC2CCCCC2)o1 | 490 | -7.8% (inactive) | -6.8% (inactive) | 76% | -86% (inactive) | 104% | -0.56 (inactive) | 5e-05 (inactive) | 0.00636 (inactive) | -1.61% (inactive) | 30.3% (inactive)
6 | O=C(O)CCn1c(=O)c2ccccc2c2ccccc2c1=O | 557 | 1% (inactive) | -13.6% (inactive) | 118% | 10.2% (inactive) | 101% | -0.537 (inactive) | 7e-06 (inactive) | 0.00528 (inactive) | -4.94% (inactive) | -9.95% (inactive)
7 | Nc1ncnc2oc(-c3ccco3)c(-c3ccco3)c12 | 413 | -3.3% (inactive) | 15.7% (inactive) | 84.7% | -29.9% (inactive) | 111% | -0.49 (inactive) | -1.2e-05 (inactive) | 0.00377 (inactive) | -5.47% (inactive) | -31.5% (inactive)
8 | CC(C)(C)n1ncc2c(=O)n(CC(=O)NCc3ccc(F)cc3)cnc21 | 403 | 9.3% (inactive) | 14.9% (inactive) | 95.8% | 18.8% (inactive) | 91.1% | -0.367 (inactive) | -5.3e-05 (inactive) | 0.00547 (inactive) | -15.8% (inactive) | -46.6% (inactive)
9 | Cn1c(=N)c(S(=O)(=O)c2ccc(Cl)cc2)cc2c(=O)n3ccccc3nc21 | 294 | 1.6% (inactive) | -0.4% (inactive) | 97.1% | 10.2% (inactive) | 94.5% | -0.405 (inactive) | -4.7e-05 (inactive) | 0.00398 (inactive) | 8.16% (inactive) | 40.1% (inactive)
10 | C=CCNS(=O)(=O)c1ccc2nsnc2c1 | 383 | 2.2% (inactive) | 6.3% (inactive) | 89.1% | -33.6% (inactive) | 121% | -0.508 (inactive) | -3.2e-05 (inactive) | 0.0046 (inactive) | -4.18% (inactive) | -2.28% (inactive)
11 | O=C(CSc1nnc(-c2ccc(Br)o2)n1Cc1ccccc1)c1ccccc1F | 336 | -5.8% (inactive) | 11.9% (inactive) | 87.1% | -35.1% (inactive) | 96.4% | -0.391 (inactive) | -4.8e-05 (inactive) | 0.00522 (inactive) | 6.04% (inactive) | 18.1% (inactive)
12 | Nc1nc2n(n1)C(c1cccc(Br)c1)CC(c1ccc(F)cc1)N2 (stereo not drawn) | 886 | -6.1% (inactive) | 9.7% (inactive) | 110% | -59% (inactive) | 102% | -0.608 (inactive) | 7.7e-06 (inactive) | 0.00861 (inactive) | 2.63% (inactive) | 15.8% (inactive)
13 | O=C(c1csc2ccccc12)n1cccn1 | 327 | 5.6% (inactive) | 6% (inactive) | 99.2% | 4.5% (inactive) | 105% | -0.502 (inactive) | -3.1e-05 (inactive) | 0.00494 (inactive) | 19% (inactive) | 21.3% (inactive)
14 | Cc1ccc(NC(=O)CN(C)S(=O)(=O)c2cccc3nsnc23)cc1Cl | 711 | -16.4% (inactive) | 7.2% (inactive) | 105% | -20.4% (inactive) | 115% | -0.333 (inactive) | -4.1e-05 (inactive) | 0.00467 (inactive) | -17.3% (inactive) | 100% (active)
15 | CS(=O)(=O)N(Cc1ccco1)CC(O)Cn1c2ccccc2c2ccccc21 (stereo not drawn) | 314 | 3.3% (inactive) | 3.9% (inactive) | 103% | -16.4% (inactive) | 97.9% | -0.388 (inactive) | 1.5e-05 (inactive) | 0.00353 (inactive) | 13.7% (inactive) | 35.1% (inactive)
16 | Cc1nn(C)c(C)c1S(=O)(=O)N1CCCC(C(=O)N2CCN(c3ccc(Cl)cc3)CC2)C1 (stereo not drawn) | 288 | -3.9% (inactive) | -45.6% (inactive) | 94.8% | -270% (inactive) | 85.9% | -0.591 (inactive) | -1.7e-05 (inactive) | 0.00589 (inactive) | 11.1% (inactive) | 11.6% (inactive)
17 | Cc1ccc(-n2ncc3c(=O)n(CC(=O)NCc4ccco4)cnc32)cc1 | 473 | -7% (inactive) | 9.4% (inactive) | 110% | -72.1% (inactive) | 108% | -0.485 (inactive) | -0.000156 (inactive) | 0.00543 (inactive) | 21.7% (inactive) | 20.3% (inactive)
18 | CCOC(=O)C1CCN(C(=O)c2ccc(Cl)c(Cl)c2)CC1 | 322 | 4.4% (inactive) | 7.9% (inactive) | 83.5% | -64.6% (inactive) | 110% | -0.522 (inactive) | 1.1e-05 (inactive) | 0.00596 (inactive) | -22.5% (inactive) | -5.49% (inactive)
19 | Cc1ccc(N2CCN(S(=O)(=O)N(C)C)CC2)c(C)c1 | 393 | -2.4% (inactive) | 23.9% (inactive) | 75.5% | -55.1% (inactive) | 107% | -0.559 (inactive) | -3.5e-06 (inactive) | 0.00671 (inactive) | 2.52% (inactive) | 4.97% (inactive)
20 | O=C(Nc1ccccc1)N(O)c1ccc(Cl)cc1 | 284 | -11.4% (inactive) | 38.9% (active) | 90.3% | 44.1% (inactive) | 85.6% | -0.378 (inactive) | -7.1e-05 (inactive) | 0.00373 (inactive) | -39.6% (inactive) | -78.3% (inactive)
21 | CN(C)CCN1C(=O)C(O)=C(C(=O)c2cc3ccccc3o2)C1c1ccc(N(C)C)cc1 (stereo not drawn) | 577 | 5.8% (inactive) | 11.6% (inactive) | 95.2% | 23.3% (inactive) | 109% | -0.549 (inactive) | -2.9e-05 (inactive) | 0.00711 (inactive) | 7.8% (inactive) | 27.2% (inactive)
22 | CCN(CC)c1nc2nonc2nc1N(CC)CC | 314 | -11.8% (inactive) | -1.5% (inactive) | 100% | -12.1% (inactive) | 94.7% | -0.446 (inactive) | -5.6e-05 (inactive) | 0.00553 (inactive) | 14.3% (inactive) | 21.8% (inactive)
23 | COc1ccc(S(=O)(=O)N2CCC(C(=O)c3ccc4c(c3)OCCO4)CC2)cc1 | 298 | -0.7% (inactive) | 14.2% (inactive) | 157% | -51.9% (inactive) | 119% | -0.461 (inactive) | -8e-05 (inactive) | 0.00739 (inactive) | -3.88% (inactive) | 12.1% (inactive)
24 | CCOC(=O)N1CCN(C(=O)CCc2ccc(S(=O)(=O)NCCc3ccccc3)cc2)CC1 | 735 | -1.6% (inactive) | 4.3% (inactive) | 102% | -24.7% (inactive) | 123% | -0.413 (inactive) | -9.6e-06 (inactive) | 0.00346 (inactive) | 2.18% (inactive) | 5.38% (inactive)
25 | COc1cccc(-n2c(SC3CCOC3=O)nc3ccccc3c2=O)c1 (stereo not drawn) | 387 | 2.4% (inactive) | -18% (inactive) | 101% | 7.5% (inactive) | 108% | -0.435 (inactive) | -5.4e-06 (inactive) | 0.00493 (inactive) | 2.92% (inactive) | 18.7% (inactive)
26 | CCOC(=O)N1CCC(c2cc(=O)n3[nH]cc(C(=O)OC)c3n2)CC1 | 534 | 6.8% (inactive) | -16.8% (inactive) | 58.3% | 7.4% (inactive) | 103% | -0.541 (inactive) | -1.8e-05 (inactive) | 0.00674 (inactive) | 16.5% (inactive) | 35.8% (inactive)
27 | CC1Cc2ccccc2N1S(=O)(=O)c1ccc2c(c1)n(C)c(=O)c(=O)n2C (stereo not drawn) | 339 | 6.6% (inactive) | -25.5% (inactive) | 96.4% | -21.1% (inactive) | 111% | -0.43 (inactive) | 6.1e-06 (inactive) | 0.00562 (inactive) | 19.2% (inactive) | 17.1% (inactive)
28 | Cc1cc(C)c2c(=O)n(CC(=O)N3CCC(Cc4ccccc4)CC3)sc2n1 | 611 | 16.6% (inactive) | 3% (inactive) | 104% | -6.1% (inactive) | 121% | -0.559 (inactive) | -6.7e-06 (inactive) | 0.00614 (inactive) | 20.7% (inactive) | 46.2% (inactive)
